Assay results taken from PubChem BioAssay (NCATS).
Inconclusive results are not listed. Unmarked numbers belong to inactive results. The source made the active and inactive calls. Calls follow the shape of the dose curve; as a rule, active = well fitted inhibition curve with a large enough effect; inconclusive = small, poorly fitted or top-dose-only effect; inactive = no such curve, though single readings can be large or run the other way. Where a SMILES comes first, the peptide text is derived from it. The star is where a group is joined. Hexanoyl = CCCCCC(=O)*

Test system: Zika virus NS2B-NS3 protease (linked construct)
Test: Primary screen NINDS Rhodamine qHTS for Zika virus inhibitors (AID 1347160); also: nearly all actives have a fitted effect of over 55% in size; as to activity change, negative = inhibition: % is scaled to controls: 0 for no effect and ±100 for the full control effect
Settings: purified NS2B-NS3 protease, Rhodamine110 substrate fluorescence; series mostly up to 33.1 µM
Procedure, shortened: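 Each compound, titrated, sat 15 min with 25 nM linked protease before 1.5 microM Rhodamine110 substrate went in. Fluorescence gain over the next 15 min, in pH 8.0 Tris with Tween 20, gave Hill-fitted curves.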
Potency is read from the fitted curve at half-maximal effect.

Compound | Potency
CC1(C)CC[C@]2(C(=O)O)CC[C@]3(C)C(=CCC4[C@@]5(C)CC[C@H](O[C@@H]6O[C@H](C(=O)O)[C@@H](O)[C@H](O)[C@H]6O)C(C)(C)C5CC[C@]43C)C2C1 (some centres not stated) | inactive
CCC(C)/C=C(C)/C=C/C1=CC2=CC(=O)C(C)(O)C(OC(C)=O)C2CO1 (configuration not stated) | inactive
O=C(/C=C/c1ccccc1)OC[C@H]1O[C@@H](OC(=O)c2cc(O)c(O)c(O)c2)[C@H](O)[C@@H](O)[C@@H]1O | inactive
C=CC1(C)C=C2CC[C@H]3[C@@](C)(C(=O)O)CCC[C@]3(C)C2CC1 (some centres not stated) | 3.55 µM (active)

Test system: not listed separately
Test: Confirmatory screen NINDS Rhodamine qHTS for Zika virus inhibitors (AID 1347161); also: nearly all actives have a fitted effect of over 60% in size;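 as to activity change, negative = inhibition: purified Zika NS2B-NS3 protease with linked NS2B cofactor domain and Rhodamine110 peptide substrate; plate controls were no-inhibitor control for no effect and no-enzyme control for full effect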
Settings: purified enzyme assay, Rhodamine110 substrate fluorescence, 15 min; series mostly up to 114 µM
Procedure, shortened: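 Single-chain NS2B-NS3 protease, 25 nM, pH 8.0; compounds preincubated 15 min. Activity: Rhodamine110 release from 1.5 microM substrate over 15 min, room temperature, data fitted to 4-parameter Hill.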

Compound | Potency | activity change, negative = inhibition
CC1(C)CC[C@]2(C(=O)O)CC[C@]3(C)C(=CCC4[C@@]5(C)CC[C@H](O[C@@H]6O[C@H](C(=O)O)[C@@H](O)[C@H](O)[C@H]6O)C(C)(C)C5CC[C@]43C)C2C1 (some centres not stated) | 6.55 µM (active) | –
CCC(C)/C=C(C)/C=C/C1=CC2=CC(=O)C(C)(O)C(OC(C)=O)C2CO1 (configuration not stated) | 34.3 µM (active) | –
O=C(O)CC/C=C\C[C@H]1CO[C@@H](c2ccccc2Cl)O[C@H]1c1ccccc1O | 44.1 µM (active) | –
O=C(/C=C/c1ccccc1)OC[C@H]1O[C@@H](OC(=O)c2cc(O)c(O)c(O)c2)[C@H](O)[C@@H](O)[C@@H]1O | 3.41 µM (active) | –
CSCC[C@H](NC(=O)[C@H](CO)NC(=O)[C@H](CCC(=O)O)NC(C)=O)C(=O)N[C@H](C=O)CC(=O)O (Ac-ESMD-aldehyde) | – | 12.5% [at 22.2 µM]
CCCCCC(=O)N1CCC[C@H]1C(=O)N[C@@H](Cc1ccc(O)cc1)C(=O)OC (Hexanoyl-Pro-Tyr-OMe) | inactive | –
C=CC1(C)C=C2CC[C@H]3[C@@](C)(C(=O)O)CCC[C@]3(C)C2CC1 (some centres not stated) | 9.67 µM (active) | –
COc1cc2c(c(OC)c1O)C(c1ccc(O)cc1)C1C(=O)OC3C(COC(=O)C1=C2)OC(CO)(OC1OC(COC(=O)/C=C/c2ccc(OC4OC(C)C(O)C(O)C4O)cc2)C(O)C(O)C1O)C3O (configuration not stated) | 7.44 µM (active) | –
